{"source": "PubChem BioAssay (NCATS)", "note": "Records with an inconclusive call do not appear. Unmarked numbers belong to inactive results. Calls of active or inactive are those of the source. The call rests on the fitted dose curve; in most records, active means well fitted cell-killing curve with a large enough effect; inconclusive means small, poorly fitted or top-dose-only effect; inactive means no such curve, though single readings can be large or run the other way. Potency means the concentration at half of the fitted maximal effect."}
{"experiment": "qHTS of pediatric cancer cell lines to identify multiple opportunities for drug repurposing: Primary screen for Rh41 cells (AID 1347108); further: nearly all actives have a fitted effect of over 70% in size;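 on activity change, negative = cytotoxic: luminescence drop marks cytotoxic hits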", "details": "Rh41 rhabdomyosarcoma viability, CellTiter-Glo luminescence, 48 h; series mostly up to 46 µM; activity change, negative = cytotoxic: at the top concentration", "source_text": "Drug repurposing or repositioning has been offered as a strategy for drug development in oncology programs. This approach has special potential for childhood cancers and other rare or orphan diseases, where the expected return on new drug development has been a disincentive to pharmaceuticals. […] In this project we exploit the poly-pharmacology of drugs to discover new indications via phenotypic screening of a panel of 19 well-characterized cell lines derived from solid tumors seen in children and adolescents. The goal is to identify approved drugs with previously unrecognized anticancer properties that has the potential to reveal new mechanisms and biological processes involved in carcinogenesis or drug resistance. We employed a titration-based paradigm (quantitative high-throughput screening or qHTS), where all compounds were tested at multiple concentrations for their effect on cell viability. Concentration-response curves (CRCs) were derived directly from the primary screen, and both potency and efficacy values were used to identify compounds with robust bioactivity profiles. We screened the NIH Chemical Genomics Center (NCGC) Pharmaceutical Collection (NPC) and Mechanism Interrogation Plate (MIPE) small molecule collections of approved and investigational compounds against these cell lines; and measured metabolically active cells after 48 hours of compound treatment as a proxy for cell viability. […] Assay Submitter: Nathalia J. Martinez, National Center for Advancing Translational Sciences, National Institutes of Health, Rockville, MD, USA; email: natalia.martinez@nih.gov Shen, M et al. Quantitative high-throughput phenotypic screening of pediatric cancer cell lines identifies multiple opportunities for drug repurposing. Oncotarget 2017 Dec 19;9(4):4758-4772. PMID 29435139.\nThe cells were obtained from University of North Carolina (UNC), Pediatric Preclinical Testing Program (PPT), and Coriell Institute (CI). qHTS cell viability assay: Cells were assayed in growth media at a density of 500-1,000 cells/well. Five microliters of cells were dispensed into 1,536-well, white, solid-bottom, TC-treated plates (Greiner Bio One) using a multidrop dispenser and incubated at 37 degrees C, 5% CO2, under a humidified atmosphere for 5 hours. Twenty-three nanoliters of compounds and controls (neutral control DMSO or positive control bortezomib at final concentration of 2.3 µM) were subsequently transferred by Kalypsys pintool. For primary screens, the MIPE collection was tested at 11-point dilutions (final concentrations range from 0.78 nM to 46 µM) and the NPC collection at 8-point dilutions (final concentrations range from 0.59 nM to 46 µM). Compounds tested in follow-up screens were assayed at 11-point dilutions. Cells were incubated for 48 hours, followed by addition of 3 µL of CellTiter-Glo (Promega). After a 15 min incubation at room temperature, samples were analyzed for luminescence intensity using a ViewLux High-throughput CCD imager equipped with clear filters."}
{"smiles": "c1ccc2occc2c1", "activity change, negative = cytotoxic": "20.9% [at 92.7 µM]"}
{"smiles": "O=c1[nH]c2ccccc2c(=O)n1CCCl", "activity change, negative = cytotoxic": "37.1%"}
{"smiles": "CCC(=O)O[C@H]1[C@H](O[C@@H]2[C@@H](C)[C@H](O[C@H]3C[C@@](C)(OC)[C@@H](O)[C@H](C)O3)[C@@H](C)C(=O)O[C@H](CC)[C@@](C)(O)[C@H](O)[C@@H](C)C(=O)[C@H](C)C[C@@]2(C)O)O[C@H](C)C[C@@H]1N(C)C", "activity change, negative = cytotoxic": "21.3%"}
{"smiles": "Cc1oc(-c2ccccc2)nc1CCC(=O)c1ccc(CC2SC(=O)NC2=O)cc1", "note": "(stereo not given)", "activity change, negative = cytotoxic": "15.9%"}
{"smiles": "CO[C@@]1(NC(=O)CSC[C@@H](N)C(=O)O)C(=O)N2C(C(=O)O)=C(CSc3nnnn3C)CS[C@@H]21", "activity change, negative = cytotoxic": "11.7%"}
{"smiles": "O=C(O)C1CCC1", "activity change, negative = cytotoxic": "29.4%"}
{"smiles": "CO[C@@H]1[C@@H](OC)[C@H](C)[C@@](O)(CC(=O)O)O[C@H]1[C@H](C)[C@H]1O[C@@]2(CC[C@@](C)([C@H]3CC[C@@](C)([C@@H]4O[C@@H]([C@H]5O[C@](C)(O)[C@H](C)C[C@@H]5C)C[C@@H]4OC4C[C@H](OC)[C@@H](OC)[C@H](C)O4)O3)O2)C[C@H](O)[C@H]1C", "note": "(stereo not given in full)", "Potency": "4.22 µM (active)"}
{"smiles": "COc1cc(C=O)ccc1O", "activity change, negative = cytotoxic": "27.4%"}
{"smiles": "COc1ccc(/C(C)=C/C(=O)O)c(OC)c1", "activity change, negative = cytotoxic": "27.1%"}
{"smiles": "Nc1cccc2c(N)cccc12", "Potency": "30.6 µM (active)"}
{"smiles": "CCCc1c2oc(C(=O)O)cc(=O)c2cc2c(=O)cc(C(=O)O)n(CC)c12", "activity change, negative = cytotoxic": "8.09%"}
{"smiles": "COc1cc(NS(=O)(=O)c2ccc(N)cc2)nc(C)n1", "activity change, negative = cytotoxic": "21.8%"}
{"smiles": "NS(=O)(=O)c1cc(C(=O)NN2C[C@H]3[C@H]4CCC(C4)[C@H]3C2)ccc1Cl", "activity change, negative = cytotoxic": "10.2%"}
{"smiles": "C=CCOc1cc(Cl)ccc1C(=O)NCCN(CC)CC", "activity change, negative = cytotoxic": "13%"}
{"smiles": "O=C1CC(c2ccc(Cl)cc2)CC(=O)N1", "activity change, negative = cytotoxic": "30.3%"}
{"smiles": "CCN(CC)CC(=O)Nc1c(C)cccc1C(=O)OC", "activity change, negative = cytotoxic": "5.04%"}
{"smiles": "C#Cc1ccc(-c2ccccc2F)cc1", "activity change, negative = cytotoxic": "28.7%"}
{"smiles": "CCC(=O)Oc1ccc2c(c1)CC[C@@H]1[C@@H]2CC[C@@]2(C)[C@H]1C[C@@H](OC(=O)CC)[C@@H]2OC(=O)CC", "activity change, negative = cytotoxic": "8.78%"}
{"smiles": "CC(C)Cc1ccc(C(C)C(=O)OCc2ccccn2)cc1", "note": "(stereo not given)", "activity change, negative = cytotoxic": "1.64%"}
{"smiles": "Oc1cccc2[nH]ccc12", "activity change, negative = cytotoxic": "30.3%"}
{"smiles": "Nc1ccc(C(=O)N2CC3CC(CN(Cc4ccccc4)C3)C2)cc1", "activity change, negative = cytotoxic": "26.2%"}
{"smiles": "COc1cc(OC)nc(O[C@H](C(=O)O)C(OC)(c2ccccc2)c2ccccc2)n1", "activity change, negative = cytotoxic": "-0.995%"}
{"smiles": "CN(C)C(=O)CNC(=O)Cc1ccccc1", "activity change, negative = cytotoxic": "-0.912%"}
{"smiles": "C=CCNc1nc(NCC=C)nc(N2CCN(C(c3ccc(F)cc3)c3ccc(F)cc3)CC2)n1", "activity change, negative = cytotoxic": "-2.1%"}
{"smiles": "CCN1CCN(c2cc(-c3ccc(F)cc3)c3c(n2)CCCCCC3)CC1", "activity change, negative = cytotoxic": "8.28% [at 16.1 µM]"}
{"smiles": "CN1C(CSCC(F)(F)F)Nc2cc(Cl)c(S(N)(=O)=O)cc2S1(=O)=O", "note": "(stereo not given)", "activity change, negative = cytotoxic": "14.3%"}
{"smiles": "CN1CCC(Nc2ncc3ncnc(Nc4ccc(F)c(Cl)c4)c3n2)CC1", "activity change, negative = cytotoxic": "7.12%"}
{"smiles": "COc1ccc2c(c1)CCCC2=O", "activity change, negative = cytotoxic": "25.3%"}
{"smiles": "C/C=C(/C(=C/C)c1ccc(OC(C)=O)cc1)c1ccc(OC(C)=O)cc1", "activity change, negative = cytotoxic": "33.2%"}
{"smiles": "CO/N=C(/C(=O)N[C@@H]1C(=O)N2C(C(=O)O)=C(Cn3nnc(C)n3)CS[C@H]12)c1csc(N)n1", "activity change, negative = cytotoxic": "32.7%"}
{"smiles": "CC(C)(C)C(O)/C=C/c1ccc2c(c1)OCO2", "note": "(stereo not given)", "activity change, negative = cytotoxic": "21.8%"}
{"smiles": "CC(C)C(=O)OCc1cccc(OC(=O)[C@@H]2N3C(=O)[C@@H](NC(=O)Cc4ccccc4)[C@H]3SC2(C)C)c1", "activity change, negative = cytotoxic": "22.4%"}
{"smiles": "NC(=O)NS(=O)(=O)c1ccc(Cl)cc1", "activity change, negative = cytotoxic": "26.9%"}
{"smiles": "CC(=O)N(CC(=O)N(C)C)c1ccccc1", "activity change, negative = cytotoxic": "-9.35%"}
{"smiles": "CC(=O)OC[C@H]1O[C@@H](OC(C)=O)[C@H](OC(C)=O)[C@@H]1OC(C)=O", "activity change, negative = cytotoxic": "26.8%"}
{"smiles": "O=C1CC[C@H](C(=O)N2CCCCC2)N1", "activity change, negative = cytotoxic": "6.33%"}
{"smiles": "Cc1cc(C(C)(C)C)c(O)c(C(C)(C)C)c1", "activity change, negative = cytotoxic": "21.6%"}
{"smiles": "CC(C)C[C@H](NC(=O)CNC(=O)[C@H](Cc1ccc(O)cc1)NC(=O)[C@H](CO)NC(=O)[C@H](Cc1c[nH]c2ccccc12)NC(=O)[C@H](Cc1cnc[nH]1)NC(=O)[C@@H]1CCC(=O)N1)C(=O)N[C@@H](CCCN=C(N)N)C(=O)N1CCC[C@H]1C(=O)NCC(N)=O", "note": "(stereo in doubt)", "activity change, negative = cytotoxic": "19.4%"}
{"smiles": "CCCCCCCCCCCC[N+](C)(C)Cc1ccccc1", "Potency": "21.1 µM (active)"}
{"smiles": "O=C1Nc2cc(Cl)ccc2Oc2ccccc21", "activity change, negative = cytotoxic": "11.3%"}
